High-throughput results deposited in PubChem by National Center for Advancing Translational Sciences (NCATS).
ELG1 repair inh: inhibitors of ELG1-dependent DNA repair in HEK293T cells; Potency, µM (doses to about 46.1 µM), most hits filed as inhibitors; HEK293T ELG1-luciferase reporter, luminescence, 16 h; DNA damage induced by 5-fluorouridine; 330,000 compounds, 2.3% hits; also: nearly all actives have a fitted effect of over 55% in size
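5-Fluorouridine DNA damage + compound/DMSO, 2,000 cells/well, 16 h, 37 °C/5% CO2. ONE-Glo, 30 min RT, luminescence. Readout = decrease in reporter signal.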
VP16 counter: Gal4-VP16 reporter inhibition counter-screen. AID 2546. 310,000 compounds, 3.5% hits. Drosophila S2 Gal4-VP16 UAS-luciferase, luminescence, 20 h. Potency, µM (top dose mostly 53.6 µM), usual class: inhibitors;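 also: Gal4-VP16 expression switched on by copper sulfate through the metallothionein promoter; nearly all actives have a fitted effect of over 50% in size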
RORgamma inh: inhibitors of mouse ROR gamma transcriptional activity; P51450; Drosophila S2 Gal4-RORgamma UAS-luciferase reporter, 20 h; Potency, µM (top dose mostly 53.6 µM), most hits filed as inhibitors; 310,000 compounds, 5.4% hits; AID 2551; also: nearly all actives have a fitted effect of over 60% in size
Target sequence (P51450 whole entry, looked up, the tested form may be a part): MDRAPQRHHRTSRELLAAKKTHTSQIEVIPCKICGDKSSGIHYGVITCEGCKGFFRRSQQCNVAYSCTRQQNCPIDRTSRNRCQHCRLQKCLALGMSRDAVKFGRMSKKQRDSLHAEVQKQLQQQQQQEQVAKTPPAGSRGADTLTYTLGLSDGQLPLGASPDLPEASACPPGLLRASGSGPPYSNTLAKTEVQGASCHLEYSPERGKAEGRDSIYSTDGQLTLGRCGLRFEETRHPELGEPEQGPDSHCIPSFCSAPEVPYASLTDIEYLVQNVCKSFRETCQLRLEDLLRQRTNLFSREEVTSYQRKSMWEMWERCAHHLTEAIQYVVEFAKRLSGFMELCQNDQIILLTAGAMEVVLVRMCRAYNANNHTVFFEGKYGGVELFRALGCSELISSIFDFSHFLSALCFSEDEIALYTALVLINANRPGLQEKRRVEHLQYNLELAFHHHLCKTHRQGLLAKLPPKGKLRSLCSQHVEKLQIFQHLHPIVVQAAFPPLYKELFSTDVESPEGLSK
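ROR gamma transcriptional activity was tracked as Gal4-UAS luciferase output in stably transfected Drosophila Schneider cells, with compound added 1 hr before 700 uM copper sulfate induction and a 20 hr ambient-temperature incubation.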
IL1B secr inh: blocks inflammasome-driven IL-1 beta release. THP-1 LPS/ATP IL-1B secretion, AlphaLISA, 16 h; stronger effect = lower value. activity change, % at 57.5 µM. 360,000 compounds, 4.7% hits. AID 743279; in the data active = activity change below about -50%; inconclusive = mostly about -30% to -49%
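Secreted IL-1B measured by AlphaLISA bead assay after 16 h compound exposure of THP-1 cells; compounds (final up to 57.5 uM) added 1 h before LPS (250 ng/mL) and ATP (1.25 mM) stimulation; lower signal means less secretion.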
DT40 TDP1 CPT: DT40-hTDP1 cell growth loss with CPT; AID 686979; 420,000 compounds, 12% hits; chicken DT40 Tdp1-/-;hTDP1 cells + 20 nM CPT, ATP luminescence, 48 h; Potency, µM (series often up to 46.2 µM), most hits filed as inhibitors; also: nearly all actives have a fitted effect of over 55% in size
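Cell growth measured by CellTiter-Glo luminescence after a minimum 48 h, 37 C compound exposure with 20 nM CPT in Tdp1-knockout DT40 cells stably expressing hTDP1, seeded 400/well; qHTS titration format.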
TDP1 cell noCPT: qHTS for Inhibitors of human tyrosyl-DNA phosphodiesterase 1 (TDP1): qHTS in cells in absence of CPT. DT40 Tdp1-/- hTDP1 cells, no CPT, ATP luminescence, 48 h. Potency, µM (top dose mostly 46.2 µM), actives largely listed as inhibitors. 420,000 compounds, 15% hits; also: nearly all actives have a fitted effect of over 55% in size
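A cellular qHTS used chicken DT40 cells lacking endogenous Tdp1 but carrying stably transfected human TDP1. Compounds were applied without camptothecin, and cell growth kinetics were judged by ATP-dependent luminescence after ≥48 hr.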
A number is an active result; 0 = inactive; ? = inconclusive; - = no result given; [ ] = remark or other dose. Only some compounds are listed: those with a hit (about 21% of all), similar ones and a draw of the others. Unless noted, calls follow the shape of the dose curve; as a rule, active = well fitted curve in the direction sought with a large enough effect; inconclusive = small, poorly fitted or top-dose-only effect, or another doubt; inactive = no such curve, though single readings can be large; an effect the other way counts as inactive or inconclusive.

SMILES | ELG1 repair inh | VP16 counter | RORgamma inh | IL1B secr inh | DT40 TDP1 CPT | TDP1 cell noCPT
Cc1c(NC(=O)CS(=O)(=O)c2ccccc2)c(=O)n(-c2ccccc2)n1C | 0 | 0 | 0 | 0 | 0 | 0
O=C(Nc1ccc(S(=O)(=O)N2CCC(c3nc4ccccc4s3)CC2)cc1)c1ccccc1 | - | - | - | - | 0 | 0
COc1cccc(C(=O)CC(=O)C(=O)Nc2cccc([N+](=O)[O-])c2C)c1 | 0 | ? | 14µM | -92 | 15µM | 12µM
Cc1cc(OCC(=O)Nc2ccncc2)ccc1[N+](=O)[O-] | 7.3µM | ? | 5.01µM | 0 | ? | 20.6µM
O=c1cc(/C=C/c2cccs2)[nH]c2ccccc12 | ? | 0 | 0 | 0 | 2.6µM | 2.1µM
O=C(NC(=S)Nc1ccccc1N1CCCCC1)c1cccs1 | 0 | ? | 1.58µM | 0 | 16.4µM | 20.6µM
Cc1cc(F)ccc1S(=O)(=O)Nc1ccccc1C(=O)NC1CCN(Cc2ccccc2)CC1 | 0 | - | - | 0 | ? | ?
Cc1ccc(-c2ccc(/C=N/NC(=O)c3ccccc3O)o2)cc1 | ? | 0.16µM | 0.71µM | - | - | -
COc1ccccc1C(=O)Nc1nnc(S(=O)(=O)N2CCN(c3ccc(F)cc3)CC2)s1 | 0 | 0 | 0 | 0 | ? | ?
CN(C)S(=O)(=O)c1ccc(C(=O)NCCS(=O)(=O)N2CCN(c3ccccc3)CC2)cc1 | - | - | - | - | 0 | ?
C/C(=N\NC(=O)c1c(Cl)c(C)nn1C)c1cccc(NC(=O)COc2ccc(Cl)cc2)c1 | 16µM | 0 | 0 | 0 | ? | 16µM
COC(=O)c1ccc(NC(=S)Nc2ccccc2)cc1 | 0 | 0[0.365 µM] | 0 | 0 | ? | ?
CCOc1ccccc1N1CCN(Cc2cnc(-c3ccccc3)[nH]2)CC1 | 0 | 0 | 0 | ? | ? | 23µM
CC1CN2C(CCC(C)C2c2ccc(Br)cc2)C(=O)O1 (stereo not drawn) | - | 0[10 µM] | 0[10 µM] | - | - | -
CCOC(=O)c1cc(-c2ccc(OC)cc2)nc2c1c(C)nn2CCC(N)=S | 12µM | ? | 4.5µM | ? | ? | ?
O=C(Nc1nccs1)c1ccc(CSc2nnnn2-c2ccccc2)cc1 | 23µM | 14µM | ? | ? | 13µM | 0
Cc1ccccc1NNC(=O)C(=O)NNc1ccccc1C | ? | ? | 0 | 0 | 0 | 0
CCC1(CC)C(=O)C(C)(C)C(=O)OC1c1cccs1 (stereo not drawn) | 0 | 0 | 0 | 0 | ? | 21µM
CCN(CC)C(=O)[C@H]1CC(CC(=O)NC/C=C(\C)CCC=C(C)C)C(=O)N2CCc3c([nH]c4ccccc34)[C@]12C (stereo partly drawn) | ? | - | - | ? | 23.1µM | ?
COc1ccc(Cl)cc1NC(=O)CN1c2ccccc2S(=O)(=O)c2ccccc21 | - | - | - | - | ? | 0
Nc1c(C(=O)O)sc2nc(-c3ccccc3)cc(-c3ccc(Cl)cc3)c12 | ? | 0 | ? | 0 | 0 | 0
CC(=O)Cn1cnc2c(sc3nc(C)cc(C)c32)c1=O | ? | 0 | 0 | -64 | 0 | ?
O=C1CCCN1CCCNc1nc(NCc2ccccc2)nc2ccsc12 | - | - | - | ? | 18µM | 18µM
CSc1nsc(SC)c1C(=O)NC(=O)Nc1cccnc1 | 0 | 0 | 0 | 0 | 0 | 0
CCCCNc1ncnc2c1cnn2Cc1ccc(Cl)cc1 | ? | 0 | 0 | 0 | 9.2µM | 6.5µM
SMILES | ELG1 repair inh | VP16 counter | RORgamma inh | IL1B secr inh | DT40 TDP1 CPT | TDP1 cell noCPT
COC(=O)c1ccc(CSc2nnc(-c3c[nH]c4ccccc34)n2C)o1 | 0 | 0 | 0 | 0 | 23µM | 13µM
Cc1ccc(SCCNC(=O)CN(c2ccccc2)S(=O)(=O)N(C)C)cc1 | - | - | - | - | 0 | ?
CSCCC(NS(=O)(=O)c1ccc(C)cc1)C(=O)NC1CCCCCC1 (stereo not drawn) | 0 | - | - | 0 | ? | 20.6µM
COc1cc(C)ccc1OCCCOc1ccccc1Br | ? | 0 | 12.6µM | ? | 0 | 0
CCOc1ccc(C/C(N)=N/n2cnnc2)cc1 | 0 | 0 | 0 | 0 | 0 | ?
Cc1ccc(-c2noc(CN(C3CCCCC3)S(=O)(=O)c3ccc(F)cc3)n2)cc1 | - | - | - | - | ? | 18µM
COC(=O)C1=C(CCc2ccccc2)NC(=O)NC1c1ccc(C#N)cc1 (stereo not drawn) | - | - | - | 0 | 0 | 0
CC(=O)N1CCN(C(=O)c2cc3ccccc3o2)CC1 | ? | 0 | 0 | 0 | 0 | 0
Cc1ccc2nc3c(cc(C(=O)NCCc4ccccc4)c(=N)n3CCN3CCOCC3)c(=O)n2c1 | 0 | 0 | 0 | 0 | ? | 26µM
NCCC(=O)N1c2ccccc2Sc2ccc(Cl)cc21 | 0 | 0 | ? | ? | ? | ?
CN(C(=O)COC(=O)c1cnc(Cl)c(Cl)c1)C1CCS(=O)(=O)C1 (stereo not drawn) | 0 | 0 | 0 | -86 | 0 | 0
Cc1cc(C)n(-c2nc3ccccc3nc2Nc2cccc(C)c2C)n1 | - | - | - | - | 0 | 0
O=C1CCCN1CCCNc1ncnc2sccc12 | 0 | 0 | 0 | 0 | 0 | 0
O=C1c2ccccc2C(=O)N1c1ncccn1 | 0 | 0 | 0 | 0 | 0 | 0
CCOC(=O)c1c(C=O)c(C)n(Cc2ccc(C)cc2)c1C | ? | 0 | 0 | 0 | ? | 23µM
CCN(CC)S(=O)(=O)c1ccc(C(=O)NC2CC(=O)N(c3ccc4c(c3)OCCO4)C2)cc1 (stereo not drawn) | - | - | - | - | 0 | ?
COc1ccc(-c2oc3ncn4nc(COc5cccc(C)c5C)nc4c3c2-c2ccc(OC)cc2)cc1 | - | - | - | - | 0 | 0
COc1ccc(C2Nc3ccc(NC(C)=O)cc3C(=O)N2Cc2ccccc2)cc1COc1ccc(NC(C)=O)cc1 (stereo not drawn) | - | - | - | - | ? | 18µM
